{
  "source": "the supplement of paper PMC11634586",
  "note": "Counter-ions that a name gives are not always drawn. A number with no mark means an inactive call.",
  "data": [
    {"system": "NCI-H1688", "assay": "inhibition of cell viability relative to untreated control (fraction); higher = stronger growth inhibition, active = 0.5 or more", "conditions": "30 µM; 24 h", "how_it_was_run": "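NCI-H1688 small cell lung cancer cells were seeded at 3 × 10^3 cells/well in 96-well plates and treated 24 h later with a natural compound library (TargetMol) at 30 µM for 24 h, at 37°C with 5% CO2. Viability was read in triplicate with Cell Counting Kit-8 as absorbance at 450 nm. Inhibition of cell viability is expressed as a fraction, derived from viability normalised to the untreated control.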", "values": [
      {"smiles": "O=C(/C=C/C=C/c1ccc2c(c1)OCO2)N1CCCCC1", "note": "[Piperine]", "inhibition of cell viability": -0.249},
      {"smiles": "O=C1C[C@@H](c2ccc(O[C@@H]3O[C@H](CO)[C@@H](O)[C@H](O)[C@H]3O)cc2)Oc2cc(O)ccc21", "note": "[Liquiritin]", "inhibition of cell viability": 0.0621},
      {"smiles": "CC(C)(S)[C@@H](N)C(=O)O", "note": "[Artamine]", "inhibition of cell viability": 0.0772},
      {"smiles": "COc1ccc(-c2coc3cc(O)cc(O)c3c2=O)cc1", "note": "[Biochanin A]", "inhibition of cell viability": -0.0526},
      {"smiles": "C[N+](C)(C)CC(=O)O", "note": "[Betaine]", "inhibition of cell viability": 0.299},
      {"smiles": "CN(N=O)C(=O)N[C@@H](C=O)[C@@H](O)[C@H](O)[C@H](O)CO", "note": "[Streptozocin]", "inhibition of cell viability": 0.214},
      {"smiles": "CC(=O)Oc1c(C)c(C)c2c(c1C)CCC(C)(CCC[C@H](C)CCC[C@H](C)CCCC(C)C)O2", "note": "(stereo partly drawn) [Vitamin E Acetate]", "inhibition of cell viability": -0.0362},
      {"smiles": "C[n+]1cccc(C(=O)[O-])c1", "note": "[Trigonelline hydrochloride]", "inhibition of cell viability": -0.14},
      {"smiles": "C=C1C[C@@]2(O)O[C@@]3(C[C@H]2C(C)C)[C@@H](C)CC[C@@H]13", "note": "[Curcumol]", "inhibition of cell viability": -0.0691},
      {"smiles": "Cc1cccc(C)c1NC(=O)c1ccccc1C(=O)O", "note": "[Ftaxilide]", "inhibition of cell viability": -0.0604},
      {"smiles": "C[C@H](O)[C@H]1CC[C@H]2[C@@H]3CC[C@@H]4C[C@H](O)CC[C@]4(C)[C@H]3CC[C@]12C", "note": "[5Beta-Pregnane-3Alpha,20alpha-Diol]", "inhibition of cell viability": -0.113},
      {"smiles": "CC1(C)CCCC2(C)OC(=O)C=C12", "note": "(stereo not drawn) [Dihydroactinidiolide]", "inhibition of cell viability": 0.194},
      {"smiles": "C=C(C)[C@@H]1CC[C@]2(CO)CC[C@]3(C)[C@H](CC[C@@H]4[C@@]5(C)CC[C@H](O)C(C)(C)[C@@H]5CC[C@]43C)[C@@H]12", "note": "[Betulin]", "inhibition of cell viability": "0.831 (active)"},
      {"smiles": "C[C@@H]1O[C@@H](OC[C@H]2O[C@@H](Oc3c(-c4ccc(OCCO)c(OCCO)c4)oc4cc(OCCO)cc(O)c4c3=O)[C@H](O)[C@@H](O)[C@@H]2O)[C@H](O)[C@H](O)[C@H]1O", "note": "[Troxerutin]", "inhibition of cell viability": -0.145},
      {"smiles": "CC(C)(CO)[C@@H](O)C(=O)NCCC(=O)NCCSSCCNC(=O)CCNC(=O)[C@H](O)C(C)(C)CO", "note": "[D-Pantethine]", "inhibition of cell viability": -0.262},
      {"smiles": "OC[C@H]1O[C@H](OC[C@H]2O[C@H](OC[C@H]3O[C@H](O[C@]4(CO)O[C@H](CO)[C@@H](O)[C@@H]4O)[C@H](O)[C@@H](O)[C@@H]3O)[C@H](O)[C@@H](O)[C@H]2O)[C@H](O)[C@@H](O)[C@H]1O", "note": "[D-Stachyose tetrahydrate]", "inhibition of cell viability": -0.0317},
      {"smiles": "CC(=O)O[C@]1(C)CC[C@@]23C[C@H]1C(C)(C)[C@@H]2CC[C@H]3C", "note": "[Cedryl acetate]", "inhibition of cell viability": -0.223},
      {"smiles": "CC1(C)CCC[C@](C)([C@H]2CC[C@]3(C)[C@@H]2[C@H](O)C[C@@H]2[C@@]4(C)CC[C@H](O)C(C)(C)[C@@H]4[C@H](O)C[C@]23C)O1", "note": "[Panaxtriol]", "inhibition of cell viability": -0.0145},
      {"smiles": "C[C@H](CCC(=O)NCCS(=O)(=O)O)[C@H]1CC[C@H]2[C@@H]3[C@H](O)C[C@@H]4C[C@H](O)CC[C@]4(C)[C@H]3C[C@H](O)[C@]12C", "note": "[Taurocholic acid sodium salt hydrate]", "inhibition of cell viability": -0.0242},
      {"smiles": "OC[C@H]1O[C@@H](Oc2ccc(O)cc2)[C@H](O)[C@@H](O)[C@@H]1O", "note": "[Arbutin]", "inhibition of cell viability": -0.263},
      {"smiles": "OCc1c[nH]c2ccccc12", "note": "[Indole-3-carbinol]", "inhibition of cell viability": 0.0235},
      {"smiles": "CC1OC(OC2C(OC3CCC4(C)C(CCC5(C)C4CC=C4C6CC(C)(C)CCC6(C(=O)OC6OC(COC7OC(CO)C(O)C(O)C7O)C(O)C(O)C6O)CCC45C)C3(C)CO)OCC(O)C2O)C(O)C(O)C1O", "note": "(stereo not drawn) [Dipsacoside B]", "inhibition of cell viability": 0.235},
      {"smiles": "OCc1ccccc1O[C@@H]1O[C@H](CO)[C@@H](O)[C@H](O)[C@H]1O", "inhibition of cell viability": -0.21},
      {"smiles": "C[C@@H]1CC[C@@]2(OC1)O[C@H]1C[C@H]3[C@@H]4CC=C5C[C@@H](O)CC[C@]5(C)[C@H]4CC[C@]3(C)[C@H]1[C@@H]2C", "note": "[Diosgenin]", "inhibition of cell viability": -0.279},
      {"smiles": "CC(C)=CCC[C@](C)(O[C@@H]1O[C@H](CO[C@@H]2O[C@@H](CO)[C@H](O)[C@H]2O)[C@@H](O)[C@H](O)[C@H]1O)[C@H]1CC[C@]2(C)[C@@H]1[C@H](O)C[C@@H]1[C@@]3(C)CC[C@H](O[C@@H]4O[C@H](CO)[C@@H](O)[C@H](O)[C@H]4O[C@@H]4O[C@H](CO)[C@@H](O)[C@H](O)[C@H]4O)C(C)(C)[C@@H]3CC[C@]12C", "note": "[Ginsenoside Rc]", "inhibition of cell viability": -0.0382},
      {"smiles": "COc1cc2c(cc1OC)-c1cc3ccc(OC)c(OC)c3c[n+]1CC2", "note": "[Palmatine chloride]", "inhibition of cell viability": 0.0401},
      {"smiles": "OC[C@H]1O[C@@H]2O[C@H]3[C@H](O)[C@@H](O)[C@@H](O[C@H]4[C@H](O)[C@@H](O)[C@@H](O[C@H]5[C@H](O)[C@@H](O)[C@@H](O[C@H]6[C@H](O)[C@@H](O)[C@@H](O[C@H]7[C@H](O)[C@@H](O)[C@@H](O[C@H]8[C@H](O)[C@@H](O)[C@@H](O[C@H]1[C@H](O)[C@H]2O)O[C@@H]8CO)O[C@@H]7CO)O[C@@H]6CO)O[C@@H]5CO)O[C@@H]4CO)O[C@@H]3CO", "note": "[Beta-Cyclodextrin]", "inhibition of cell viability": 0.0604},
      {"smiles": "COc1ccc2cc1Oc1ccc(cc1)C[C@H]1c3cc(c(OC)cc3CCN1C)Oc1c(O)c(OC)cc3c1[C@H](C2)N(C)CC3", "note": "[Fangchinoline]", "inhibition of cell viability": "0.969 (active)"},
      {"smiles": "CC1(C)CCC[C@](C)([C@H]2CC[C@]3(C)[C@@H]2[C@H](O)C[C@@H]2[C@@]4(C)CC[C@H](O)C(C)(C)[C@@H]4CC[C@]23C)O1", "note": "[Panaxadiol]", "inhibition of cell viability": -0.0255},
      {"smiles": "COc1c2occc2cc2ccc(=O)oc12", "note": "[8-Methoxypsoralen]", "inhibition of cell viability": 0.302},
      {"smiles": "C[N+](C)(C)CC(O)CC(=O)[O-]", "note": "(racemic) [DL-Carnitine]", "inhibition of cell viability": 0.00503},
      {"smiles": "OC1OC[C@@H](O)[C@@H](O)[C@@H]1O", "note": "(stereo partly drawn) [D(-)-Arabinose]", "inhibition of cell viability": 0.0239},
      {"smiles": "CC(C)(O)CC[C@@H](O)[C@](C)(O)[C@H]1CC[C@@]2(O)C3=CC(=O)[C@@H]4C[C@@H](O)[C@@H](O)C[C@]4(C)[C@H]3CC[C@]12C", "note": "[Ecdysterone]", "inhibition of cell viability": -0.0294},
      {"smiles": "COc1ccc(-c2coc3cc(O)ccc3c2=O)cc1", "note": "[Formononetin]", "inhibition of cell viability": 0.0427},
      {"smiles": "N[C@@H](Cc1c[nH]c2ccc(O)cc12)C(=O)O", "note": "[L-5-Hydroxytryptophan]", "inhibition of cell viability": 0.0989},
      {"smiles": "CC(=O)OCC(=O)[C@@]1(O)CC[C@H]2[C@@H]3CCC4=CC(=O)C=C[C@]4(C)[C@@]3(Cl)[C@@H](Cl)C[C@@]21C", "note": "[Dichlorisone Acetate]", "inhibition of cell viability": -0.129},
      {"smiles": "CC1(C)CC[C@]2(C)CC[C@]3(C)C(=CC[C@@H]4[C@@]5(C)CC[C@@H](O)[C@](C)(C(=O)O)[C@@H]5CC[C@]43C)[C@@H]2C1", "inhibition of cell viability": 0.314},
      {"smiles": "COc1ccc(CC(=O)O)cc1OC", "note": "[Homoveratrumic acid]", "inhibition of cell viability": 0.0253}
    ]}
  ]
}
